A selection: hits, their analogues and other compounds. The true share with any hit is near 21%.
IL1B secr inh = inflammasome signaling inhibition, IL-1 beta readout. THP-1 LPS/ATP IL-1B secretion, AlphaLISA, 16 h; hits give low values. activity change, % at 57.5 µM. 360,000 tested, 4.7% active. AID 743279; in the data active = activity change below about -50%; inconclusive = mostly about -30% to -49%; note: % is set by controls: 0 for no effect and ±100 for the full control effect
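THP-1 cells pretreated 1 hr with compounds (up to 57.5 uM final), then stimulated with LPS (250 ng/mL final) plus ATP (1.25 mM final); secreted IL-1B measured by AlphaLISA after 16 hr, decreased signal indicating inhibition.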
D3 ag = activates the human D3 dopamine receptor. max activation, %. 410,000 tested, 0.58% active. P35462. D3R DiscoveRx beta-arrestin cells, luminescence, 90 min; in the data active = max activation above about 30%; note: 0% is about no effect
Target sequence (P35462 whole entry, looked up): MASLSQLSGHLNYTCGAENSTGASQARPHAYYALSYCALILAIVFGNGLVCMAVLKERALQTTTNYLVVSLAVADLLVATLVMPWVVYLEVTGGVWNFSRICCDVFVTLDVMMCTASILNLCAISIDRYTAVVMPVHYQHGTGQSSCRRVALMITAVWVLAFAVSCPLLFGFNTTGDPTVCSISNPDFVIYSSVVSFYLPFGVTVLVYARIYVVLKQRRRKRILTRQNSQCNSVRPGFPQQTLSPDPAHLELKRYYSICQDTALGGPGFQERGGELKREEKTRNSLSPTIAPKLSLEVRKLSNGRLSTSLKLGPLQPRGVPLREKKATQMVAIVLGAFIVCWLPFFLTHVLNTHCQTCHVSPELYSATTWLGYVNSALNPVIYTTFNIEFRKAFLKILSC
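Cells at 1500/well, incubated overnight, then treated with pinned compounds (dopamine as control) for 90 min at 37 degrees C. DiscoveRx reagent added for 30 - 60 minutes at room temperature; luminescence read.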
D3 antag = blocks the human D3 dopamine receptor | D3R cells, DiscoveRx beta-arrestin luminescence, antagonist mode; hits give low values | max response, negative = inhibition, % | 360,000 tested, 2.5% active | AID 652054; in the data active = max response below about -50%; inconclusive = no clear call, values can overlap the other calls; note: % is set by controls: 0 for no effect and ±100 for the full control effect
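Cells plated overnight at 1500 cells/well, then exposed to library compounds with dopamine controls for 90 minutes at 37 degrees C. DiscoveRx reagent added for 30–60 minutes at room temperature; luminescence read, quantitative HTS format.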
DT40 TDP1 CPT = growth inhibition of DT40 Tdp1-/-;hTDP1 cells with camptothecin (screen for TDP1 inhibitors); chicken DT40 Tdp1-/-;hTDP1 cells + 20 nM CPT, ATP luminescence, 48 h; Potency, µM (series often up to 46.2 µM), inactives show top-dose activity change, negative = growth inhibition, usual class: inhibitors; 420,000 tested, 12% active; note: potency is the fitted concentration of half-maximal effect; % is set by controls: 0 for no effect and ±100 for the full control effect; nearly all actives have a fitted effect of over 55% in size
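Chicken DT40 Tdp1-/- cells stably complemented with human TDP1 were seeded at 400 cells/well in medium containing 20 nM camptothecin, exposed to pin-transferred compounds, and grown at 37 °C for at least 48 hr. Viability was read as ATP luminescence.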
DT40 TDP1 no CPT = qHTS for Inhibitors of human tyrosyl-DNA phosphodiesterase 1 (TDP1): qHTS in cells in absence of CPT; DT40 Tdp1-/- hTDP1 cells, no CPT, ATP luminescence, 48 h; Potency, µM (series often up to 46.2 µM), for inactives: at the top dose activity change, negative = growth inhibition, usual class: inhibitors; 420,000 tested, 15% active; note: potency is the fitted concentration of half-maximal effect; % is set by controls: 0 for no effect and ±100 for the full control effect; nearly all actives have a fitted effect of over 55% in size
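Chicken DT40 Tdp1-/- cells complemented with human TDP1, screened without camptothecin (DMSO vehicle only), 400 cells/well. Compounds pin-transferred, cells incubated at 37 °C for at least 48 hr. Growth read as ATP-dependent luminescence (CellTiter-Glo, 30 min at RT).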
ClpP mod = qHTS Assay for Activators of ClpP; purified B. subtilis ClpP, FRET peptide cleavage, 20 min; Potency, µM (series often up to 57.5 µM), inactives show top-dose activity change, negative = active; 340,000 tested, 1.9% active; AID 651965, 2013; active = well fitted falling curve with a large enough effect; inconclusive = small, poorly fitted or top-dose-only effect; inactive = no such curve, though single readings can be large or run the other way; note: potency is the fitted concentration of half-maximal effect; the source files actives as falling curves though it sought activators and does not explain the sign; nearly all actives have a fitted effect of over 65% in size
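Purified B. subtilis ClpP, 10 microg/mL final in Tris/HCl pH8 with KCl, BSA, glycerol and Tween-20, cleaved an Abz/nitrotyrosine-quenched decapeptide. Fluorescence (ex 320, em 430) was read at 0 and 20 min at room temperature. Delta was normalized to 5.8 microM ADEP and DMSO/no-enzyme controls.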
Active calls of the source: *; ? = inconclusive; / = not tested or not shown; [ ] = remark or other dose. Unless noted, calls come from the whole dose curve; as a rule, active = well fitted inhibition curve with a large enough effect; inconclusive = small, poorly fitted or top-dose-only effect; inactive = flat fitted curve, though single readings scatter.

SMILES	IL1B secr inh	D3 ag	D3 antag	DT40 TDP1 CPT	DT40 TDP1 no CPT	ClpP mod
CCOC1=C2CN(S(=O)(=O)c3ccc(C)cc3)[C@H](c3cccc(Cl)c3)C[C@H]2[C@H]2C(=O)N(c3ccccc3)C(=O)[C@H]2C1	-17.1	10.2	0.0	-11.0%	-11.9%	1.5%
CCCN1C(C)C(C(=O)OCC)=CN(Cc2cccc(I)c2)S1(=O)=O (centres undefined)	5.3	-16.7	22.2	?	16.4µM*	0.3%
Cc1noc(/C=C/N(C)C)c1S(=O)(=O)N1CCC(C(=O)Nc2ccc(Cl)cc2)CC1	-28.7	2.7	-24.2	?	-25.1%	-3.9%
O=C(Nc1cccc(C(=O)Nc2ccccc2F)c1)c1ccccc1	-11.3	-3.7	-4.1	?	23.1µM*	/
COc1ccc(N(C)C(=O)c2oc(=O)c3ccccc3c2-c2ccc(C)cc2)c(OC)c1	0.3	5.0	-1.9	20.6µM*	16.4µM*	-1.5%
Cc1ccc(N(C(C)C(=O)N2CCN(Cc3ccccc3)CC2)S(C)(=O)=O)cc1 (centres undefined)	12.7	-9.9	9.2	?	?	-2.5%
COc1cccc(-c2nc(S(=O)(=O)c3ccccc3)c(NCc3ccccc3)o2)c1	/	-15.0	/	?	?	-1.8%
O=C(NCCc1ccccc1)c1ccc2c(c1)CCN2S(=O)(=O)c1ccc(Br)cc1	/	-6.9	/	?	?	0.1%
CCCn1nnc(NC(=S)NC(=O)Cc2ccccc2)n1	90.5	-12.9	?	?	23.1µM*	-1.3%
CCOC(=O)N1CCC(NC(=O)c2ccc(CS(=O)c3cccc(C)c3)o2)CC1 (centres undefined)	-5.5	4.7	-4.8	-12.9%	-5.5%	0.5%
COc1ccccc1CNC(=O)C1CCN(Cc2nc(-c3cccc(Cl)c3)oc2C)CC1	-28.2	-6.3	?	20.6µM*	?	-3.2%
COc1cc(C2=NOC(C(=O)NCc3ccc(F)cc3)C2)cc(OC)c1OC (centres undefined)	25.4	-2.2	-13.3	0.82µM*	0.581µM*	-5.5%
CCC1CN(C(=O)Nc2ccc(C)cc2)c2cc(C)ccc2O1 (centres undefined)	-11.2	-14.1	1.2	?	16.4µM*	/
Nc1nnnn1/N=C/C=C/c1ccccc1	-2.4	-0.1	7.3	-3.6%	-3.3%	-0.5%
Cc1n[nH]c(=O)nc1N1CCN(c2ccccc2)CC1	-15.6	-2.8	-3.9	0.8%	1.3%	-2.8%
CCOC(=O)c1cccc(NC(=O)CSc2cc(=O)n(C)c3ccccc23)c1	/	-1.3	/	20.6µM*	?	0.0%
CCCCNC(=O)c1nc(C2CCN(S(=O)(=O)c3csc(C(=O)O)c3)CC2)oc1-c1ccccc1	20.6	2.7	23.8	-5.9%	1.2%	-1.0%
COCc1cc(C)nc(OCC(=O)N/N=C/c2cccc(OC)c2)c1C#N	4.3	-1.8	0.7	-2.4%	-0.6%	28.2µM*
CCc1noc(C)c1C(=O)N(C)CC(=O)Nc1ccc(Br)cc1C	0.0	-7.0	14.1	-3.1%	-23.2%	-1.8%
O=C(N/N=C/C1CCCCC1)c1ccccc1-n1cccc1	13.5	36.0*	1.5	8.1%	-21.3%	/
CCCN1CCN(c2nc(-c3cccs3)nc3ccccc23)CC1	-27.6	-22.7	-15.5	?	?	1.9%
O=c1[nH]c(=S)c2n[nH]nc2[nH]1	/	/	/	7.6%	-23.0%	-1.6%
CC(=O)C1=C(S(=O)(=O)c2ccc(C)cc2)CS(=O)(=O)C1	?	-7.3	-66.6*	3.66µM*	4.61µM*	/
COc1ccc(CN(C)Cc2ccccc2)c(OC)c1OC	25.6	-7.6	-19.3	-13.3%	-15.3%	?
OC(C#CCN1CCCC1)(c1ccccc1)c1cccnc1 (centres undefined)	/	-16.5	2.5	0.3%	2.1%	/
CC1CCCN(C/C=C/c2ccccc2[N+](=O)[O-])C1 (centres undefined)	0.7	-49.7	-90.6*	-20.2%	-4.8%	-0.1%

From PubChem
